Compounds with a hit are over-represented: about 4.7% of the library has one in this group of screens.
ALR inh – inhibitors of human ALR sulfhydryl oxidase, primary screen, biochemical, H2O2 detection, HRP-luminol luminescence, single point. purified ALR, DTT oxidation. inhibition, % (no concentration beside the values). 290,000 tested, 3.8% active. FAD-linked sulfhydryl oxidase ALR (Homo sapiens), P55789. AID 485317, 2010;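 active = mean replicate inhibition above about 79%, with every replicate also reaching it, limit read from the data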
Target sequence (P55789 whole entry, looked up): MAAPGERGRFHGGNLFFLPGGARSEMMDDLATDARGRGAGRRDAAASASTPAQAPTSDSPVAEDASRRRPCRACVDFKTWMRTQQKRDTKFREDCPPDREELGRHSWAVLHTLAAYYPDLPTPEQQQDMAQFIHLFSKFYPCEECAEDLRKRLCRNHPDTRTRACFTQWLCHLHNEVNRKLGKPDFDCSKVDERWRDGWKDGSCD
PABP FP inh – PABP poly(A) RNA binding inhibitors, primary screen, biochemical, fluorescence polarization, uHTS. Polyadenylate-binding protein 1 (Homo sapiens), P11940. inhibition, % at 35 µM. 290,000 tested, 1% active. AID 2014, 2009;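 also: calls also rest on retests at 20 µM and on dose response follow-up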
SUMO HTRF inh – inhibitors of in vitro SUMOylation cascade, primary screen, biochemical, HTRF, uHTS. 290,000 tested, 0.36% active. AID 2006, 2009. SUMO-conjugating enzyme UBC9 (Homo sapiens), P63279. inhibition, % at 35 µM. HTRF SUMOylation assay, SAE1/SAE2 + UBC9; in the data active = inhibition above about 50%, passing the limit was not always enough
Target sequence (P63279 whole entry, looked up): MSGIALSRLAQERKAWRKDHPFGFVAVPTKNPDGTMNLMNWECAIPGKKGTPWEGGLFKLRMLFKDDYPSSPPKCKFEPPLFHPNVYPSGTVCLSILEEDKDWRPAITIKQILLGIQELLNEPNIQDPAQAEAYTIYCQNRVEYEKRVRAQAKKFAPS
PABP1 MLLE inh – inhibitors of PABP1 MLLE–PAM2 peptide binding, primary screen, biochemical, fluorescence polarization, FITC-PAM2, GST-MLLE; Polyadenylate-binding protein 1 (Homo sapiens), P11940; inhibition, % at 20 µM; 360,000 tested, 0.36% active; in the data active = inhibition above about 35%, passing the limit was not always enough;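 also: plate controls were DMSO wells with GST-MLLE for no effect and wells lacking GST-MLLE protein for full effect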
Efflux pump inh – inhibitors of Candida efflux pumps in yeast, primary screen, S. cerevisiae, Nile Red, multiplex | S. cerevisiae Candida pump triplex | inhibition, % at 10 µM | 330,000 tested, 0.44% active | AID 485275, 2010;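 active = plate passing quality check with inhibition over a set limit, or well fluorescence over plate mean plus 4 SD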;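 also: Nile Red retained in pooled yeast measured as flow cytometry median fluorescence; 0% = buffer negative control and 100% = Enniatin B positive control; higher means more Nile Red kept so more efflux inhibition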
eIF4H FP inh – human eIF4H binding inhibitors, primary screen, translation initiation inhibitor project, biochemical, uHTS, fluorescence polarization; eIF4H fluorescence polarization binding assay; inhibition, % at 35 µM; 290,000 tested, 0.94% active; AID 2012, 2009;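 also: calls also rest on retests at 20 µM and on dose response follow-up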
Yeast cmpd fluor – compound fluorescence in yeast efflux pump counter-screen | shares compounds with Efflux pump inh | S. cerevisiae AD/pABC3, flow cytometry | fluorescence ratio to DMSO, % at 10 µM | 1,700 tested, 4% active | AID 588517;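 active = fluorescence ratio to DMSO above its plate's cutoff, the plate mean ratio plus 5 SD, cut at about 210% in these data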;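 also: unstained yeast with no Nile Red so the signal is compound autofluorescence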
CaMdr1 efflux inh – inhibitors of Candida albicans Mdr1 efflux, confirmation, flow cytometry, singleplex, Cherry Pick1 set; S. cerevisiae AD/CaMDR1, Nile Red efflux; AID 588518, 2011; shares compounds with Efflux pump inh; 1,700 tested, 1% active; inhibition, % at 10 µM; in the data active = inhibition above about 26%;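 also: 0% = DMSO vehicle and 100% = reference inhibitor; higher means more Nile Red retained so more efflux inhibition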
CaCdr2 efflux inh – inhibitors of Candida albicans Cdr2 efflux pump, confirmation, S. cerevisiae AD/CaCDR2, flow cytometry, cherry pick 1, singleplex; shares compounds with Efflux pump inh; Nile Red retention; Nile Red retention ratio vs DMSO, % at 10 µM; 1,700 tested, 4% active; AID 588520, 2011; in the data active = Nile Red retention ratio vs DMSO above about 190%;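 also: higher ratio means more blocking of Cdr2 efflux of the dye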
Cdr1 pump inh – inhibitors of Candida albicans Cdr1 efflux pump, confirmation, S. cerevisiae AD/CaCDR1, flow cytometry, cherry pick 1, singleplex; Nile Red efflux; shares compounds with Efflux pump inh; 1,700 tested, 1% active; inhibition, % at 10 µM;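 active = inhibition above the screen-wide mean plus twice its standard deviation, cut at about 32% in these data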
Numbers without * were called inactive; x = not tested or not shown; + = active, no number. Unless noted, no rule for the calls is given here.

SMILES | ALR inh | PABP FP inh | SUMO HTRF inh | PABP1 MLLE inh | Efflux pump inh | eIF4H FP inh | Yeast cmpd fluor | CaMdr1 efflux inh | CaCdr2 efflux inh | Cdr1 pump inh
O=C(C1CCC1)N1CCc2cc(S(=O)(=O)NCCN3CCN(c4ccccc4F)CC3)ccc21 | 1.7 | -6.4 | -9.6 | 1.2 | 1.1* | -2.0 | 86.5 | 0.0 | 99.6 | -0.2
Cc1c(N=CC=Nc2c(C)n(C)n(-c3ccccc3)c2=O)c(=O)n(-c2ccccc2)n1C | x | -6.6 | 5.0 | x | x | -0.6 | x | x | x | x
NC1=NC[C@H](Cc2ccc(O)cc2)N1CCCCC1CCCCC1 | 76.5* | -0.8 | 8.8 | 3.4 | 1.3 | 5.3 | 97.8 | -0.1 | + | 0.0
O=c1/c(=C/c2ccco2)sc2nc(-c3ccccc3Br)nn12 | -19.9 | 53.8* | 2.4 | 5.4 | 0.3 | 44.9* | 98.6 | -0.1 | 99.3 | 0.1
COc1ccc(-c2nc3ccccc3c(=O)n2CCOc2ccc(C)cc2C)cc1 | 2.7 | 7.6 | 2.6 | -12.3 | 0.7* | -4.2 | 103.1 | 0.1 | 111.6 | 0.2
Cc1ccc(SCCc2ccc(C)nc2)cc1 | -2.4 | -17.7 | 10.7 | 20.9 | 0.1 | -11.8 | x | x | x | x
COc1ccccc1CNC(=O)C(=O)NCC1OCCN1S(=O)(=O)c1ccc(Br)cc1 (stereo not given) | 3.9 | 2.5 | -6.7 | -3.1 | 1.0 | -4.6 | 110.0 | -0.1 | 110.2 | 0.0
N#C/C(=C/c1ccc(-c2ccc(Br)cc2)o1)C(=O)NC1CCCCC1 | 0.1 | -13.7 | -9.5 | -8.9 | 1.7* | -5.3 | 128.1 | 0.3 | 136.9 | 0.5
O=[N+]([O-])c1cccc(NNS(=O)(=O)c2ccccc2F)c1 | x | 33.6 | -2.0 | 29.6 | -0.2 | -0.3 | x | x | x | x
Cc1ccc(C(C)NC(=O)c2c(-c3ccccc3)noc2C)cc1C (stereo not given) | -6.7 | 0.7 | 4.1 | 0.6 | 5.7* | -10.1 | 74.8 | 0.0 | 91.1 | -0.5
Cc1ccc(S(=O)(=O)N2CCC(C(=O)N[C@@H](C)C(=O)Nc3ccc(F)cc3)CC2)cc1 | -0.3 | 9.7 | -5.0 | 5.1 | 0.8* | 22.2 | 112.2 | 0.0 | 118.7 | 0.1
Cc1ccc(C(=O)Nc2ncc3c(n2)CC(c2ccco2)CC3=O)cc1 (stereo not given) | -9.0 | 21.7 | 15.5 | 2.9 | 9.0* | 11.2 | 104.6 | -0.2 | 89.3 | -0.1
O=C(NCc1ccco1)/C(=C/C=C\c1ccccc1)NC(=O)c1ccc(Br)o1 | -2.8 | 15.8 | -8.6 | 13.2 | 7.6* | -1.0 | 111.3 | 0.0 | 105.1 | 0.0
COCCCn1c(SCC(=O)OC2CCCCC2)nnc1-c1cccs1 | -6.1 | -4.6 | 3.4 | 11.5 | 1.3* | -4.4 | 96.2 | -0.2 | 120.4 | -0.1
Cc1ccccc1OCC(=O)Nc1nnc(-c2ccco2)s1 | -1.2 | -1.9 | 22.2 | -11.5 | 0.0 | 8.7 | 103.0 | 0.0 | 101.8 | 0.0
CC1CN(CCc2ccccc2)c2nc3c(c(=O)n(C)c(=O)n3C)n2C1 (stereo not given) | 37.7 | 7.6 | -0.3 | 0.3 | 0.0 | -13.2 | x | x | x | x
O=C(COC(=O)c1ccc(O)cc1O)NCCN1C(=O)CSC1=O | -6.3 | -8.1 | 10.1 | 8.0 | -0.1 | -11.1 | 100.2 | -0.1 | 97.2 | -0.4

High-throughput results from PubChem BioAssay.
